We go through 65 compounds from PubChem BioAssay AID651820 (National Center for Advancing Translational Sciences (NCATS), 2012).

The campaign covered roughly 340,000 compounds. About 12,000 (3.5%) were called active. Entries that show only a call come without a potency. Inconclusive results (about 18%) are left out. Calls come from the whole dose curve; as a rule, active = well fitted inhibition curve with a large enough effect; inconclusive = small, poorly fitted or top-dose-only effect, or another doubt; inactive = no such curve, though single readings can be large or run the other way. The full list was thinned out, with actives kept by preference.
Potency is the fitted concentration of half-maximal effect.

The assay can be described thus: qHTS Assay for Inhibitors of Hepatitis C Virus (HCV). Particulars: Huh7.5.1 HCVcc-Cre infection, luciferase reporter, 44 h; series mostly up to 41.8 µM. The method, boiled down:
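Infectious HCV cell culture screen: compound-treated cells (1,000/well, pre-plated 4 h) are infected with HCVcc-Cre at roughly 0.5 moi and grown 44 h. Infection is quantified by luciferase signal after 15 min substrate incubation at room temperature.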
Background: In qHTS, concentration-response curves come from the screen itself.
With `Cc1cnc(NC(=O)c2ccc(Cl)nc2)s1`, the Potency entry was “inactive”.
The same measure, in the same setting: the value for `COc1ccccc1NC(=O)CSc1nc2sc3c(c2c(=O)n1-c1ccccc1)CCN(C)C3` was “inactive”; that for `O=C(Nc1ccccc1C(=O)NCC1CCCO1)c1ccccc1F` (stereo not given) was “inactive”; that for `Cn1c(CN2CCOCC2)nc2cc(NC(=O)c3ccc(Cl)cc3)ccc21` was 2.82 µM (active).
On to `COC(=O)c1ccc(SCc2ccccc2)nc1`, for which the Potency entry is “inactive”.
On to `COc1ccccc1NC(=O)COC(=O)COc1ccccc1F`, for which the Potency entry was “inactive”.
Still for that read-out and setting: for `CN(c1ccccc1)S(=O)(=O)c1ccc(C(=O)NCCc2ccccc2)cc1` the value was “inactive”.
As to `CC(=O)NCCC(=O)Nc1cc(S(=O)(=O)N2CCCCC2)ccc1Oc1cccc(C)c1`, the Potency entry is “inactive”.
On the same count and under the same terms, for `CC(C)C[C@H]1CN([C@@H](CC(C)C)CN2CCC[C@@H]2CN2C(=O)C(=O)NC[C@@H]2Cc2ccccc2)C(=O)C(=O)N1CCc1ccccc1` the value was “inactive”; for `CC(=O)Nc1cccc(Nc2nc(-c3cccs3)nc3ccccc23)c1`, 11.2 µM (active).
With `C#CCOCCOCCOCCNc1nc(N2CCN(C(=O)Cn3cc(CCO)nn3)CC2)nc(N2CCN(C(=O)[C@H](CCCCN)n3cc(CCCC)nn3)CC2)n1`, the activity change, negative = inhibition is -0.907% [at 8.37 µM] (inactive).
For the compound `COc1ccc(CNC(=O)CN2C(=O)NC3(CCCc4sccc43)C2=O)cc1` (stereo not given), the Potency result is “inactive”.
On to `Clc1ccc(N/N=C/c2cccs2)nn1`, for which the Potency entry was “inactive”.
On the same count and under the same terms, for `O=C1CCCN2N=C(SCC(=O)Nc3ccc(Br)cc3)SC2=N1` the value was “inactive”.
The same measure, in the same setting: for `CC(=O)N(Cc1cc(=O)[nH]c2ccccc12)c1ccc(C)cc1C` the value was “inactive”.
The same measure, in the same setting: for `CC1(C)Cc2cccc(OCC(N)=O)c2O1` the value was “inactive”.
Consider `CC(=NNC(=O)c1ccncc1)c1ccc(Cl)c(Cl)c1`, for which the Potency entry was “inactive”.
Still for that read-out and setting: for `Cc1ccsc1C(=O)NCCc1ccco1` the value was “inactive”.
For the compound `O=C(Cn1cnc2ccccc2c1=O)NNC(=O)c1ccccc1F`, the Potency result was “inactive”.
The same measure, in the same setting: for `CCCCn1c(N)c(N(CC)C(=O)c2ccc(N(C)S(=O)(=O)c3ccc(C)cc3)cc2)c(=O)[nH]c1=O` the value was “inactive”; for `CC(C)CC[n+]1ccn(C2=C([O-])c3ccccc3C(=O)/C2=N\S(=O)(=O)c2ccccc2)c1`, 10 µM (active).
With `Cc1ccc(/C=C/C(=O)OCC(=O)NCc2ccc(Cl)cc2)o1`, the Potency result is “inactive”.
On the same count and under the same terms, for `O=C(NCc1ccccc1Cl)c1ccc2c(=O)n(CC3CCCO3)c(=S)[nH]c2c1` (stereo not given) the value was 6.31 µM (active); for `CCOC(=O)N1CCN(CC(=O)c2c(C)[nH]c3ccccc23)CC1`, “inactive”.
Still for that read-out and setting: for `Cc1cccc[n+]1CC(=O)c1ccccc1` the value was “inactive”; for `Fc1ccc(/C=N/Nc2nc(-c3cccnc3)nc3ccccc23)cc1`, “inactive”; for `O=C(COC(=O)c1cccc(Cl)c1)NC1CCCCCCC1`, “inactive”.
Still for that read-out and setting: the value for `COc1ccc(-c2n[nH]c(C)c2-c2ccc(OC)c(OC)c2)c(O)c1` was 11.2 µM (active).
With `O=C(NCc1ccc2c(c1)OCO2)c1c(-c2ccsc2)sc2ccccc12`, the Potency entry was “inactive”.
On the same count and under the same terms, the value for `CCOCCCNc1nc(-c2ccccc2)nc2ccccc12` was “inactive”; that for `CCOc1ccc(C(=O)NC2CCN(C(=O)Nc3ccccc3OC)CC2)cc1` was “inactive”; that for `CC(=O)Nc1ccc(-c2csc(NC(=O)Nc3ccccc3)n2)cc1` was 10 µM (active).
Same read-out and setting: for `Cc1ccc(S(=O)(=O)N2CCN(Cc3cccc(C)c3O)CC2)cc1` the value was “inactive”; for `CCOC(=O)CNC(=O)CSc1nnc(COc2ccc(Cl)cc2)n1CC`, “inactive”; for `O=C(CNC(=O)c1ccccc1Br)NCCSc1ccc(Br)cc1`, “inactive”.
As to `COc1ccccc1N1CCN(CC(=O)Nc2ccnn2C2CCCC2)CC1`, the Potency result was “inactive”.
On the same count and under the same terms, the value for `C/C=C/c1ccc(OCCCCN2CCC(C)CC2)c(OC)c1` was 14.1 µM (active); that for `O=C(NCCCN1CCOCC1)c1ccc2c(c1)N(Cc1cccc(F)c1)C(=O)c1ccccc1S2` was “inactive”.
Turning to `COc1ccc(NC(=O)N2CCC3(CC2)OCCO3)c(OC)c1`, the Potency result was “inactive”.
Still for that read-out and setting: for `COc1cc(/C=C/C2=CC(C)(C)NC(=S)N2)cc(OC)c1OC` the value was “inactive”; for `O=C(NCc1ccccc1)c1ccc(S(=O)(=O)Nc2cccc(C(F)(F)F)c2)cc1`, “inactive”; for `Nc1c(C(=O)OCC(=O)Nc2ccc(OC(F)F)cc2)[nH]c(=O)[nH]c1=O`, “inactive”.
The same measure, in the same setting: for `CC(=O)c1c(C)[nH]c(C(=O)N2CCN(S(=O)(=O)c3ccc(F)c(F)c3)CC2)c1C` the value was “inactive”; for `Cc1cccc(-c2nc(Nc3ccc(O)cc3)c3ccccc3n2)c1`, 12.6 µM (active); for `CC(NC(=O)c1ccccc1SCC(=O)N1CCCC1)c1ccccc1` (stereo not given), “inactive”.
The same measure, in the same setting: the value for `CC(C)(C)OC(=O)NCCCCCNC(=O)c1[nH]cnc1C(=O)Nc1nccs1` was “inactive”; that for `COc1ccccc1C(=O)NCC(=O)NCCSc1ccc(Br)cc1` was “inactive”; that for `CN(C)S(=O)(=O)c1cccc(NC(=O)COc2ccc3ccccc3c2)c1` was 22.4 µM (active).
For the compound `C(#CCN1CCOCC1)CCCN1CCOCC1`, the Potency result is “inactive”.
For `Cc1ccc(N(Cc2cc3ccccc3[nH]c2=O)C(=O)c2cccs2)cc1`, the Potency result was “inactive”.
As for `COc1cccc(C=CC(=O)C=CC=Cc2ccccc2)c1`, the Potency result is “inactive”.
Still for that read-out and setting: the value for `COc1ccc2nc(Nc3nc(-c4ccncc4)cs3)sc2c1` was “inactive”; that for `O=C(C[n+]1cc(Br)cc2ccccc21)c1ccc(F)cc1` was 10 µM (active); that for `O=C(COC(=O)c1ccc2c(c1)OCCO2)NCc1ccccc1Cl` was “inactive”.
Regarding `CCc1cccc(C)c1NS(=O)(=O)c1cc(Br)cnc1N`, the Potency is 11.2 µM (active).
Still for that read-out and setting: for `CCCCNC(=O)Cn1nc(C)c(S(=O)(=O)N2CCOCC2)c1C` the value was “inactive”; for `CCCCN1C(N)=NC[C@@H]1CC1CCCCC1`, “inactive”; for `O=C(C1Cc2ccccc2CN1C(=O)c1ccco1)N1CCN(c2ccccc2)CC1` (stereo not given), “inactive”.
Still for that read-out and setting: for `CCC(=O)N(CCc1ccccc1)Cc1cc2cc(C)ccc2[nH]c1=O` the value was “inactive”; for `Cc1ccc(S(=O)(=O)N2CCN(c3ncnc4ccccc34)CC2)cc1`, 8.91 µM (active); for `CCOc1ccc(NC(=O)NNC(=O)c2ccc(Cl)cc2Cl)cc1`, “inactive”.
Regarding `COc1ccc(-c2c(C#Cc3ccccc3)c3ccccc3n2C)cc1`, the Potency entry was “inactive”.
Take `CCc1cc2c(N3CCN(c4nnc(CC)s4)CC3)ncnc2s1`: the Potency is 7.08 µM (active).
The same measure, in the same setting: the value for `COc1cc(CN2CCC(C(N)=O)CC2)ccc1OCc1ccccc1` was “inactive”.
Still for that read-out and setting: the value for `COc1ccc(OC)c(NC(=O)c2ccc3c(c2)C(=O)N(c2ccc(OC(C)=O)cc2)C3=O)c1` was “inactive”.
